# Test results as given in PubChem BioAssay (NCI).
# This is part of a sample that, as a whole, favours compounds with a hit. Of some 83,000 tested, about 20% had one in any assay.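 Assay: single dose, 48 h. Readout: percent growth (0 = no net growth; negative = cell death). Active: <10.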 Values without a mark were called inactive. The source made the active and inactive calls.
# Legend:
# Assay in all cases: NCI-60 one-dose screen, 48 h (100 = growth as untreated, 0 = no growth, -100 = all killed)
# Conditions in all cases: 10 µM unless noted
# NCI-H23 lung = tested on: NCI-H23 lung
# NCI-H226 lung = tested on: NCI-H226 lung
# NCI-H322M lung = tested on: NCI-H322M lung
# HOP-62 NSCLC = tested on: HOP-62 NSCLC
# NCI-H460 lung = tested on: NCI-H460 lung
# HOP-92 NSCLC = tested on: HOP-92 NSCLC
# NCI-H522 lung = tested on: NCI-H522 lung
# A549/ATCC NSCLC = tested on: A549/ATCC NSCLC
# 786-0 renal = tested on: 786-0 renal
# COLO 205 colon = tested on: COLO 205 colon
# DU-145 prostate = tested on: DU-145 prostate
# K-562 leukemia = tested on: K-562 leukemia
# MALME-3M melanoma = tested on: MALME-3M melanoma
# MDA-MB-231 breast = tested on: MDA-MB-231 breast
# RXF 393 renal = tested on: RXF 393 renal
# SF-268 CNS = tested on: SF-268 CNS
# SF-295 CNS = tested on: SF-295 CNS
# SF-539 CNS = tested on: SF-539 CNS
# UACC-257 melanoma = tested on: UACC-257 melanoma
# M14 melanoma = tested on: M14 melanoma
Compound,growth (NCI-H23 lung),growth (NCI-H226 lung),growth (NCI-H322M lung),growth (HOP-62 NSCLC),growth (NCI-H460 lung),growth (HOP-92 NSCLC),growth (NCI-H522 lung),growth (A549/ATCC NSCLC),growth (786-0 renal),growth (COLO 205 colon),growth (DU-145 prostate),growth (K-562 leukemia),growth (MALME-3M melanoma),growth (MDA-MB-231 breast),growth (RXF 393 renal),growth (SF-268 CNS),growth (SF-295 CNS),growth (SF-539 CNS),growth (UACC-257 melanoma),growth (M14 melanoma)
Cn1cc(-c2noc(-c3cn(C)c4ncc(F)cc34)n2)c2ccccc21,75.1%,76.7%,41.3%,36.3%,22.9%,62%,66.2%,37.9%,33.6%,66.7%,79.2%,77%,66%,55.1%,73.1%,71.4%,49.6%,75.2%,101%,71.7%
N=C(N)c1ccc(-c2ccc(-c3ccc(-c4cccs4)s3)s2)cc1F,93.2%,95.7%,26%,100%,13%,94.8%,100%,15.1%,99.5%,101%,107%,15.9%,102%,91.2%,90.3%,98.8%,97.5%,94.7%,102%,99.4%
c1ccc(-c2nc(N3CCCNCC3)c3nc(-c4ccccc4)oc3n2)cc1,22.3%,49.9%,93.7%,78.2%,-50.1% (active),42.4%,26.4%,-38.8% (active),67%,-79.2% (active),-18.4% (active),0.76% (active),76.9%,-3.19% (active),27.1%,52%,96.2%,76.3%,100%,95.7%
CC(C)c1ccc(C(=O)Nc2sc3c(c2C#N)CCC(=O)C3)cc1,-5.74% (active),50.5%,71.9%,36.9%,3.31% (active),-52.2% (active),-36.7% (active),15%,8.77% (active),-36.5% (active),43.9%,1.57% (active),-41.2% (active),-39.6% (active),-38.5% (active),26.9%,-7.58% (active),-48.4% (active),-2.97% (active),-6.52% (active)
O=S(=O)(c1ccc(N/N=C\c2ccccc2Cl)cc1)c1ccc(N/N=C/c2ccccc2Cl)cc1,86.8%,74.9%,94.2%,88%,71.2%,31.2%,84.8%,85.2%,98.4%,97.1%,92.1%,86.1%,94.6%,81.6%,106%,67.8%,89.6%,89.7%,92.1%,84.7%
C=C(C)[C@@H]1CC[C@]2(COC(=O)c3ccccc3C(=O)O)CC[C@]3(C)[C@H](CC[C@@H]4[C@@]5(C)CC[C@H](OC(=O)c6ccccc6C(=O)O)C(C)(C)[C@@H]5CC[C@]43C)[C@@H]12,6.7% [100 µM] (active),25.9% [100 µM],30.7% [100 µM],3.17% [100 µM] (active),19.7% [100 µM],-22.3% [100 µM] (active),46.8% [100 µM],51.3% [100 µM],1.64% [100 µM] (active),99.3% [100 µM],29.7% [100 µM],44.7% [100 µM],30.7% [100 µM],-26.2% [100 µM] (active),-21.9% [100 µM] (active),18% [100 µM],10.2% [100 µM],10.6% [100 µM],92.9% [100 µM],29.6% [100 µM]
Nc1ccc2c(c1)Cc1cc(NC(=O)C(F)(F)F)ccc1-2,95.9%,93.6%,95.5%,105%,97.8%,101%,90.3%,93.6%,108%,109%,99.2%,108%,108%,71.2%,113%,96.1%,99.8%,97.6%,104%,109%
